Source: PubChem BioAssay AID1159580 (chemical genetic matrix, 2015)
Out of some 5,500 compounds screened, about 2,000 (36%) were called active. Inconclusive results (about 18%) are left out. Cut-off read from the data, not from the text of the source: active = normalized growth mostly below about 0.91 (no sharp cut-off); inconclusive = no clear call, values can overlap the other calls; inactive = mostly above about 0.92. This is one part of the list.

Assay: chemical genetic growth profiling, strain panel (AID 1159580);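 note: tested at 20 µM; growth read once vehicle control cultures reached saturation at 30 °C; 1 = growth at the plate median or of vehicle wells; lower values mean less growth of the strain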
Settings: S. cerevisiae deletion strains, growth OD

Measured: normalized growth

c1ccc(-c2cc3c(ccc4nonc43)nn2)cc1
inactive: locus YBR229C, strain ROT2, hits give low values 0.957 | locus YDL101C, strain DUN1, hits give low values 0.933 | locus YDL134C, strain PPH21, hits give low values 0.991 | locus YDR150W, strain NUM1, hits give low values 0.922 | locus YEL061C, strain CIN8, hits give low values 0.947 | locus YGR078C, strain PAC10, hits give low values 0.973 | locus YHR087W, strain rtc3, hits give low values 0.971 | locus YJR075W, strain HOC1, hits give low values 0.97 | locus YLR039C, strain RIC1, hits give low values 0.96 | locus YLR058C, strain SHM2 (second series), hits give low values 0.977 | locus YLR085C, strain ARP6, hits give low values 0.878 | locus YLR262C, strain YPT6, hits give low values 0.988 | locus YML094W, strain GIM5, hits give low values 0.935 | locus YMR219W, strain ESC1, hits give low values 0.981 | locus YMR263W, strain SAP30, hits give low values 0.923 | locus YNL153C, strain GIM3, hits give low values 0.955 | locus YNL298W, strain CLA4 (second series), hits give low values 0.945 | locus YNL322C, strain KRE1, hits give low values 0.988 | locus YNR030W, strain Alg12, hits give low values 0.905 | locus YOL006C, strain TOP1, hits give low values 0.734 | locus YPL241C, strain CIN2, hits give low values 0.89 | locus YPR135W, strain CTF4, hits give low values 0.764
active: locus YHR030C, strain SLT2, hits give low values 0.604 | locus YJR043C, strain POL32, hits give low values 0.76 | locus YPL055C, strain LGE1, hits give low values 0.82
